Screening data (PubChem)
JMJD2A Tudor: inhibitors of human JMJD2A Tudor domain. O75164. AlphaScreen JMJD2A-Tudor / H3K4me3 peptide binding. Potency, µM (series often up to 114 µM), without a hit: at the top dose activity change, negative = inhibition, actives largely listed as inhibitors. 390,000 tested, 4.4% active; further: on the % scale 0 is the no-effect control and ±100 the full control effect; nearly all actives have a fitted effect of over 50% in size
BAZ2B inh: inhibitors of human BAZ2B bromodomain; AID 504333; 360,000 tested, 4.4% active; Potency, µM (doses to about 114 µM), inactives show at the top dose activity change, negative = inhibition, actives largely listed as inhibitors; AlphaScreen BAZ2B-H3K14Ac peptide displacement; Q9UIF8; further: on the % scale 0 is the no-effect control and ±100 the full control effect; nearly all actives have a fitted effect of over 60% in size
Target sequence (Q9UIF8 whole entry, looked up): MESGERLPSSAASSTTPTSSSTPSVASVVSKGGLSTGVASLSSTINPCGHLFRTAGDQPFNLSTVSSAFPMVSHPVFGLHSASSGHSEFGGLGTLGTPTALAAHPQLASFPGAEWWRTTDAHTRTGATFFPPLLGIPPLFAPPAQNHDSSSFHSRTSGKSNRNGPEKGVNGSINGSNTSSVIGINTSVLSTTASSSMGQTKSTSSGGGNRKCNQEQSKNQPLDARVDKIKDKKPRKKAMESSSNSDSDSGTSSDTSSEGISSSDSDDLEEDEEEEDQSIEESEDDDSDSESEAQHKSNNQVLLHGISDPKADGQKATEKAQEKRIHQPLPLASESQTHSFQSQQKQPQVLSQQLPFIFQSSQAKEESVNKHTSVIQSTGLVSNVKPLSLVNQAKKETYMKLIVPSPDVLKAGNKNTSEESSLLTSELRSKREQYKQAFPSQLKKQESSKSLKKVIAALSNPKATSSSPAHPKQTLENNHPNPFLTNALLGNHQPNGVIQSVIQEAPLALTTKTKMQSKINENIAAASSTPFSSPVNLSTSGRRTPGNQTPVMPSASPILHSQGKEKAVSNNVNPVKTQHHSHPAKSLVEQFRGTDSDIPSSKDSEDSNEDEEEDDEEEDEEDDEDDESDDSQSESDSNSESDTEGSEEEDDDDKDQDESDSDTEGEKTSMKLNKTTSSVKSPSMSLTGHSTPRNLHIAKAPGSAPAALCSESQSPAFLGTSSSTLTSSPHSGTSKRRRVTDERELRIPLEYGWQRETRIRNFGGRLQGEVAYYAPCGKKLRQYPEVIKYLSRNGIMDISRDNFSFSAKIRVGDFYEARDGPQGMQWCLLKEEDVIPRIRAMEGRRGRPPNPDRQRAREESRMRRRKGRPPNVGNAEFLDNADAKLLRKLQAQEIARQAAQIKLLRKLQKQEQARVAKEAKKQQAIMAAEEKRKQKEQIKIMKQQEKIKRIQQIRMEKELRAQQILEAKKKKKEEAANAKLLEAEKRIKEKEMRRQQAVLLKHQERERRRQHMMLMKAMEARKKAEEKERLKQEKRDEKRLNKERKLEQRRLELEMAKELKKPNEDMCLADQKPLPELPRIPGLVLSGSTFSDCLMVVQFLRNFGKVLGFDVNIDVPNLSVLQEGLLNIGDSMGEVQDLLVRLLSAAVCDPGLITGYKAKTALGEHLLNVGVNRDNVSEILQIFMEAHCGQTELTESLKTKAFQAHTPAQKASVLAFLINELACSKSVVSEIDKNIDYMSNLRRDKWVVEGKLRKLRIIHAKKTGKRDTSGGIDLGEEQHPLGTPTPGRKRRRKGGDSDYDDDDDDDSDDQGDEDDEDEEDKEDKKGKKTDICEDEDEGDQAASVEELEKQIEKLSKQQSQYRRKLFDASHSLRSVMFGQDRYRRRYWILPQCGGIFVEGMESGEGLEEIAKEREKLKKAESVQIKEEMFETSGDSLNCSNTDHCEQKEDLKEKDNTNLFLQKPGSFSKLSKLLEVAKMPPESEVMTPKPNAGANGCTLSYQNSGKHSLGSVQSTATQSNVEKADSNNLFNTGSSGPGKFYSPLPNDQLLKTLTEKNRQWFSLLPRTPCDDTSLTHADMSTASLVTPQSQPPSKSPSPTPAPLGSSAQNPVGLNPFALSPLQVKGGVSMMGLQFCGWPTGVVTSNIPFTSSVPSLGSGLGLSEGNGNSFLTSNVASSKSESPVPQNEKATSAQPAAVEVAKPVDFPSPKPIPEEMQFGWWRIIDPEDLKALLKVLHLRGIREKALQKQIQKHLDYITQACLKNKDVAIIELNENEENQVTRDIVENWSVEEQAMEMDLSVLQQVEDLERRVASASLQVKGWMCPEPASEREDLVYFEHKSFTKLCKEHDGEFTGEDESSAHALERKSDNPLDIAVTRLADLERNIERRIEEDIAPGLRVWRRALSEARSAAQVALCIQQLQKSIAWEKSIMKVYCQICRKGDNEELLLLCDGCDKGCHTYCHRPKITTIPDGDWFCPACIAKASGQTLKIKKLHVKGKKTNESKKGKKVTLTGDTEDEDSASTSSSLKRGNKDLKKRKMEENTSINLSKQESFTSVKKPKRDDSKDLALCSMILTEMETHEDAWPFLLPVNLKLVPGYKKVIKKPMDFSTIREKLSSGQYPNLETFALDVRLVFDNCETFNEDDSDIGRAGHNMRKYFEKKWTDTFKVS
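Compounds, titrated to a top concentration of 110 uM, were incubated 30 min at room temperature with preformed BAZ2B/acetyl-K14 H3 peptide complex (50 nM each). Proximity signal was measured by AlphaScreen after 20 min with beads.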
HP1b binding inh: blocks HP1-beta chromodomain binding to methylated histone tails | P83916 | AlphaScreen HP1-beta / biotin-H3K9me3 peptide binding | Potency, µM (series often up to 114 µM), without a hit: top-dose activity change, negative = inhibition, hits mostly inhibitors | 390,000 tested, 0.56% active | AID 540317; further: nearly all actives have a fitted effect of over 70% in size
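Compound inhibition of the preformed complex between 50 nM HP1-beta and 50 nM biotinylated H3K9me3 peptide was read by AlphaScreen. Buffer was PBS pH 7.4 with 0.01% Tween-20. Incubations ran 30 min at room temperature, with 10 ug/mL donor/acceptor beads.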
Sfp PPTase inh: Sfp phosphopantetheinyl transferase inhibition. Q9F4F7. Biochemical Sfp PPTase activity, qHTS. Potency, µM, inactives show largest response in the series, negative = inhibition, actives largely listed as inhibitors. 310,000 tested, 3.5% active. AID 1490;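 further: the enzyme is Sfp with the accession as filed and its product quenches rhodamine fluorescence; 0% = enzyme reaction without inhibitor and -100% = no enzyme wells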
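With Hepes-Na pH 7.6 buffer containing 10 mM MgCl2, Sfp (15 nM) modified BHQ-2-YbbR (12.5 uM) using rhodamine-CoA (5 uM). Two reads 30 minutes apart at 525/598 nm yielded each well's rate.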
G9a inh: blocks human histone lysine methyltransferase G9a. Q96KQ7. G9a H3K9 monomethylation, AlphaScreen, 2 h. Potency, µM (highest dose often 102 µM), for the others: top-dose activity, negative = inhibition, usual class: inhibitors. 350,000 tested, 8.8% active. AID 504332; further: on the % scale 0 is the no-effect control and ±100 the full control effect; nearly all actives have a fitted effect of over 75% in size
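G9a (20 nM) was preincubated 15 min with compound, then reacted 2 h at room temperature with 500 nM biotin-H3K9 peptide and 20 µM SAM. Monomethyl-H3K9 detected by AlphaScreen using anti-H3K9me1 antibody.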
* = called active by the depositor; ? = inconclusive; nt = not tested or not shown; [ ] = dose if it differs, or a comment. Only some compounds are listed: those with a hit (about 12% of all), similar ones and a draw of the others. The call rests on the fitted dose curve; in most records, active means well fitted curve in the direction sought with a large enough effect; inconclusive means small, poorly fitted or top-dose-only effect, or another doubt; inactive means no such curve, though single readings can be large; an effect the other way counts as inactive or inconclusive. Potency means the concentration at half of the fitted maximal effect.

SMILES	JMJD2A Tudor	BAZ2B inh	HP1b binding inh	Sfp PPTase inh	G9a inh
O=C(C1=C(O)C(=O)N(CCc2ccccc2)C1c1cccs1)c1ccco1 (centres undefined)	-19%	?	6%	22%	50µM*
COc1ccc(C)cc1N(C(=O)c1ccccc1)c1nc2ccccc2s1	0%	5%	36%	4%	-12%[59 µM]
O=C(CSc1nnc(-c2ccc(Cl)cc2)n1Cc1ccco1)Nc1ccc2c(c1)OCCO2	-33%	-1%	3%	32µM*	45µM*
CCOC(=O)c1ccc(-n2c(CN3CCN(CC)CC3)nc3ccc([N+](=O)[O-])cc3c2=O)cc1	-15%	nt	35%	-6%	56µM*
CCn1c(=O)c2sccc2n(Cc2cccc(C)c2)c1=O	8%	?	60%	14%	43%[59 µM]
Cc1ccc2onc(CNC(=O)N(C)Cc3ccccc3)c2c1	0%	-18%	28%	nt	0%[59 µM]
CCS(=O)(=O)c1nn2c(N)c(/C=C3/C=CC(=O)C(OC)=C3)c(=O)nc2s1	-20%	-7%	12%	14%	?
COc1ccc(OCC(=O)Nc2ccc3c(c2)nc(CCN2CCOCC2)n3C)cc1	-20%	0%	16%	14%	56µM*
CC(C)(C)OC(=O)N1CCC(CC2CC(c3ccc(Cl)cc3)=NO2)(C(=O)NCC2CCCCC2)CC1 (centres undefined)	-12%	?	32%	15%	3%
CC(=O)Oc1c(S(=O)(=O)c2ccc(C)cc2)c(C)nn1-c1ccccc1	-31%	-22%	26%	12%	11µM*
COc1ccc(N2CCN(C(=O)CS(=O)(=O)c3cccc4nsnc34)CC2)cc1	-27%	15%	7%[57 µM]	nt	57%[59 µM]
O=C(CSc1nnc(NC(=O)c2c(F)cccc2F)s1)NCC1CCCO1 (centres undefined)	-1%	11%	42%	nt	20µM*
CCOC(=O)c1c(-c2ccc(OC)cc2)oc2ccc(OCc3ccccc3C)cc12	83%	66%	75%	nt	88%[59 µM]
COc1ccc(N2C(=O)CSC2c2ccc(F)cc2)cc1 (centres undefined)	-9%	12%	28%	-2%	5%
COc1ccc2nc(C)cc(Nc3ccc(N4CCOCC4)cc3)c2c1	?	?	-14%	-4%	?
CN1CCN(CCCCOc2ccc(F)cc2)CC1	14%[57.1 µM]	-2%	43%	-4%	-31%
COc1ccc(-c2cc(C(=O)Nc3c(C)nn(Cc4ccc(F)cc4)c3C)no2)cc1OC	-4%	1%	13%	nt	-3%[59 µM]
CCC(C)NC(=S)Nc1ccc(F)cc1 (centres undefined)	11%	3%	41%	-2%	50µM*
COc1cccc(-c2cc(C(=O)NC3CC3)c3ccccc3n2)c1	-1%	-8%	26%	13%	nt
O=C(Nc1ccc(-c2nnn(CC(=O)N3CCN(C(=O)c4ccco4)CC3)n2)cc1)c1ccc(F)cc1	-5%[11.4 µM]	79µM*	54%	6%	56µM*
O=C(O)C1OC(O)C(O)C(O)C1O (centres undefined)	nt	nt	nt	11%	nt
Cc1ccc(S(=O)(=O)Nn2c(C)ccc2C)cc1	50µM*	?	0%	56µM*	-10%[2.33 µM]
CC(C)CNC(=O)/C=C/C=C/c1ccc2c(c1)OCO2	-16%	nt	24%	nt	nt
O=C(O)c1ccc(N=Nc2c(O)[nH]c3ccccc23)cc1	-33%	?	8%	-13%	nt
COc1cccc(-n2c(-c3ccc4[nH]c(C)c(C)c4c3)n[nH]c2=S)c1	?	?	-6%	?	nt
SMILES	JMJD2A Tudor	BAZ2B inh	HP1b binding inh	Sfp PPTase inh	G9a inh
O=c1[nH][nH]cc1C=Nc1cc(Cl)ccc1O	79µM*	14µM*	33%	17%	?
Cc1ccc(NC(=O)CC2CCCC2)c(Br)c1	-2%	-2%	17%	6%	-7%
COc1c(F)c(F)c(C(=O)Nc2ccc(N3CCN(Cc4ccccc4)CC3)cc2)c(F)c1F	-23%	-32%	-2%	20%	18µM*
COC(=O)[C@@]1(Cc2ccc(F)cc2)[C@H]2c3cc(C(=O)N(C)C)n(CCc4ccc(OC)c(Br)c4)c3C[C@H]2CN1C(=O)c1ccccc1	?	?	1%	27%	25µM*
Cc1ccc2c(c1)-c1nc(-c3ccccc3)cc(-c3ccccc3)c1CO2	20%	-10%	59%	nt	-1%[59 µM]
CCc1nnc(NS(=O)(=O)c2ccc(NC(=S)NC(=O)/C=C/c3ccc([N+](=O)[O-])cc3)cc2)s1	3%	?	42%	7%	35µM*
CC1=C(C(=O)O)N2C(=O)C(NC(=O)c3ccn(C)n3)C2SC1 (centres undefined)	-32%	?	41%	22µM*	?
CCN(CC)c1ccc(NC2=C(Cl)C(=O)c3ccccc3C2=O)cc1	2.5µM*	2.2µM*	4µM*	?	1.8µM*
C=CCn1c(O)c(N=NC(=S)Nc2cccc(C)c2)c2ccccc21	8.9µM*	3.2µM*	?	-10%	14µM*
O=c1c(-c2ccccc2)nc2cnc(N3CCNCC3)nc2n1Cc1cccs1	nt	nt	nt	-3%	-40%[12.7 µM]
CSCCC(NC(=O)c1ccccc1Cl)C(=O)NC1CCN(Cc2ccccc2)CC1 (centres undefined)	-16%	-38%	0%	1%	1.6µM*
COC(=O)c1ccc(NC(=S)NNC(=O)c2ccccc2)cc1	-27%	-10%	1%	?	nt
CCOC(=O)C1=C(C)NC(=S)NC1c1ccco1 (centres undefined)	?	-14%	12%	71µM*	50µM*
COc1ccc(S(=O)(=O)N(CC(=O)NC2CC2)C2CCCCC2)cc1Cl	-8%	6%	9%	7%	-48%[12.7 µM]
O=C(CCN1CCN(C(=O)c2ccccc2)CC1)c1ccc(Br)cc1	-15%	-5%	32%	-5%	32µM*
COc1cc(CNCc2ccccn2)ccc1OCc1ccc(Cl)c(Cl)c1	?	?	14%	-9%	50µM*
CCOC(=O)C1=C(C)NC(=O)NC1c1ccc(OCC(=O)Nc2ccccc2)c(OC)c1 (centres undefined)	-19%	7%	24%	-1%	-3%[59 µM]
CCOc1ccc(/C=C2\SC(=S)N(CCC(=O)Nc3ccc(C(=O)O)cc3)C2=O)cc1	25µM*	22µM*	?	6%	28µM*
Cc1cc(C)c(S(=O)(=O)Cc2ccccc2)c(=O)[nH]1	-17%	-3%	13%	4%	nt
CC(=O)C1=C(O)C(=O)N(c2ccccn2)C1c1ccccc1[N+](=O)[O-] (centres undefined)	20µM*	?	29%	-22%	?
CSC(=S)N/N=C/c1ccccc1	?	13µM*	-4%	8%	-1%
CC(=O)OC[C@@H]1O[C@H](C/C=N\O[C@@H](C)c2cc(-c3c(C)cc(C)cc3C)no2)C=C[C@@H]1OC(C)=O	nt	nt	nt	10%	nt
